Reference: PubChem BioAssay (NCI)
The panel holds about 83,000 compounds, 20% with a hit somewhere; the sample as a whole holds those more often.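 How to read the values: 0–100, growth inhibition (40 = 60% inhibited); 0, no net growth; -100 to 0, cell death (-40 = 40% of starting cells died; -100 = all dead).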 Activity calls are given as the source filed them.

What follows are compounds tested on SK-MEL-2 melanoma (assay: NCI-60 one-dose screen, 48 h (100 = growth as untreated, 0 = no growth, -100 = all killed)). Conditions: 10 µM unless noted.
Protocol: Growth inhibition of the SK-MEL-2 human tumor cell line is measured as a screen for anti-cancer activity. Cells are grown in 96 well plates and exposed to the test compound for 48 hours. Compounds are tested at a single concentration, which is 10^-5 M for most compounds. The reported endpoint is percent growth (GI% or GIPRCNT), where numbers from 0 - 100% represent growth inhibition, and numbers from -100% - 0 represent cell death. For example, a value of 40 represents 60% growth inhibition. A value of 0 means no net growth occurred over the course of the experiment. A value of -40 indicates 40% of cells at the beginning of the experiment died by the end of the experiment. A value of -100 means all cells are dead at the end of the experiment.
NCI-60 Human Tumor Cell Lines Screen was performed using the standard one-dose NCI protocol, which is described in more detail at https://dtp.cancer.gov/discovery_development/nci-60/default.htm.
Compounds with GIPRCNT values below 10 were considered active. Activity score was based on GIPRCNT using the following formula: […]
Score is 0 for GIPRCNT values of 100 or above, 50 for GIPRCNT values of 0, and 100 for GIPRCNT values of -100.

Compound | growth
O=C(N/N=C/c1ccc(O)cc1O)c1cccnc1 | 55.6% (inactive)
COc1ccc(/C=C2\CN(C(=O)CCN3CCC(=NO)CC3)C/C(=C\c3ccc(OC)cc3)C2=O)cc1 | 89.4% (inactive)
CC[C@H](CO)Nc1nc(NCc2ccccc2)n2ncc(C(C)C)c2n1 | 11.1% (inactive)
O=C1/C(=C/c2ccc(F)cc2)CN(C(=O)CCN2CCC(=NO)CC2)C/C1=C\c1ccc(F)cc1 | -14% (active)
COC(/C=C/c1ccc([N+](=O)[O-])cc1)OC | 99% (inactive)
CCCCCCCCCCCCCCCCCCSC1=CC(=O)C(OC)=C(OC)C1=O | 96.5% (inactive)
Nc1cc(O)cc2cccnc12 | 110% (inactive)
CCN1CCN(Cc2ccc(NC(=O)Nc3nc4ccc(Oc5ccnc(C(=O)NC)c5)cc4s3)cc2C(F)(F)F)CC1 | -22.8% (active)
CC1=C(C)C(=O)OC([C@](C)(O)[C@]2(O)CC[C@@]3(O)[C@@H]4C[C@H]5O[C@]56CC=CC(=O)[C@]6(C)[C@H]4CC[C@]23COC(=O)c2ccc(C)o2)C1 (stereo not given in full) | -63% (active)
CCN(CC)CCCC(C)Nc1ccnc2c(OC)cccc12 (stereo not given) | 127% (inactive)
Cc1ccc2c(c1)n([O-])c1cc(Cl)ccc1[n+]2=O | 92.5% (inactive)
CCN(CC)Cc1cc(Nc2c3ccc(Cl)cc3nc3c(C)cccc23)ccc1O | -73.2% (active)
C=C1C(=O)O[C@H]2[C@H]1CC/C(Cn1cc(Cn3ccc4ccccc43)nn1)=C\CC[C@@]1(C)O[C@@H]21 | 61.5% (inactive)
O=C(CNC1C2CC3CC(C2)CC1C3)Sc1nnc2sc3ccccc3n12 (stereo not given) | 108% (inactive)
CC1(C)CC(C(=O)OCCCCCCCCCCC[P+](c2ccccc2)(c2ccccc2)c2ccccc2)C(C)(C)N1O (stereo not given) | -45.8% (active)
Cc1cc(=O)oc2cc(Oc3nc(-c4ccc(Cl)cc4)cn4c(-c5ccc(Cl)cc5)cnc34)ccc12 | 106% (inactive)
CCN(C(=O)CN1CCN(c2cc3c(cc2F)c(=O)c(C(=O)O)cn3CC)CC1)c1nc(-c2ccccc2)cs1 | -15.3% (active)
COC(=O)C12C3C(=O)N(c4ccc(OC)cc4)C(=O)C3C(c3cn(-c4ccccc4)nc3C)N1[C@H](c1cn(-c3ccccc3)nc1C)[C@@H]1C(=O)N(c3ccc(OC)cc3)C(=O)[C@@H]12 (stereo not given in full) | 107% (inactive)
CCCCCCCCCC(=O)Oc1ccc(/C(=C(/C)Cc2cccc(OC)c2)c2ccc(OCCN(C)C)cc2)cc1 | 107% (inactive)
OC(c1cccc(C(F)(F)F)c1)c1cnccc1NC1CCCCCC1 (stereo not given) | 43% (inactive)

Compound | growth
COc1cc(NCCCCN=C(N)NC(N)=NC(C)C)c2ncccc2c1 | 43.7% (inactive)
CSc1ncnc2c1ncn2C1CCCO1 (stereo not given) | 99.3% (inactive)
COc1cc(/C=C2\CN(C(=O)CCN3CCC(=NO)CC3)C/C(=C\c3cc(OC)c(OC)c(OC)c3)C2=O)cc(OC)c1OC | -26.9% (active)
N#Cc1c2c(nc3n[nH]c(N)c13)CCCC2 | 109% (inactive)
O=C(Nc1ccc(F)cc1)Nc1ccc(CCO)cc1 | 112% (inactive)
Cc1nn(-c2ccccc2)c2nc(C)n(-c3ccc(Br)cc3)c(=O)c12 | 26.6% (inactive)
Cc1cccc(NC(=O)c2sc3nc4c(cc3c2N)C(=O)CCC4)c1 | 64.7% (inactive)
O=C1C=CC(Nc2ccccc2[N+](=O)[O-])C1Nc1ccccc1[N+](=O)[O-] (stereo not given) | 67.9% (inactive)
COc1ccc(-c2cc(-c3ccc(N(C)C)cc3)nc(NC(=O)c3ccncc3)n2)cc1 | 116% (inactive)
CN1CCN(Cc2ccc(NC(=O)c3[nH]ncc3Nc3ncnc4c3CCC4)cc2)CC1 | 13.6% (inactive)
O=C1C=CC(=O)c2c1nc1n2CCCC1 | 70.6% (inactive)
Cc1nc2sc(C(=O)Nc3cccc4c3OCCO4)c(N)c2cc1C(C)O (stereo not given) | 17.1% (inactive)
CN1CCN(Cc2ccc(NC(=O)c3[nH]ncc3Nc3ncnc4[nH]ccc34)cc2)CC1 | -12.3% (active)
CC(=O)C1=C(O)C=C2Oc3c(C(=O)/C=C/c4c(Cl)cccc4Cl)c(O)c(C)c(O)c3[C@]2(C)C1=O | -49.1% (active)
C=C1CC2(OC1=O)C(=O)N(CCCCCCCCCCCCN1C(=O)C3(CC(=C)C(=O)O3)c3ccccc31)c1ccccc12 (stereo not given) | 73.3% (inactive)
C=C1CCC2C3(C)COC(C)(C)OC3CCC2(C)C1C/C=C1/C(=O)OCC1OC(C)=O (stereo not given) | 49.2% (inactive)
Nc1cc2ccncc2c2ccccc12 | 45.5% (inactive)
COc1cnc2c(c1)C(=O)c1c-2n(CCCN2CCCC2)c(=O)c2cc([N+](=O)[O-])ccc12 | 13.8% (inactive)
Cl/C(=N\Nc1ccccc1)c1ccccc1 | 96.6% (inactive)
CCCCNC(=O)NS(=O)(=O)c1ccc(N2N=C(c3cc(C)ccc3C)CC2c2cc(OC)c(OC)c(OC)c2)cc1 (stereo not given) | 54.9% (inactive)
